Measured values taken from PubChem BioAssay (EPA / NIEHS).
Activity calls are given as the source filed them. Rule for the calls: active = hit-call score of the fitted dose curve at least 0.9, where 1 is the maximum; inactive = score below 0.9.

Assay: CEETOX_H295R_ANDR: CeeTox H295R High-throughput Steroidogenesis Assay for Androstenedione (ANDR) (AID 2283436);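 note: human H295R adrenal cells exposed for 48 h with androstenedione measured in medium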
Conditions: actives raise or lower the signal
Method in brief: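 Read-out is androstenedione secreted into medium, measured by tandem mass spectrometry after liquid-liquid extraction. Cells were H295R, dosed for 48 h per modified OECD 456; activity fitted in both directions relative to DMSO.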

Row | SMILES | outcome | AC50
1 | O=C1OC(c2ccc(O)cc2)(c2ccc(O)cc2)c2ccccc21 | inactive | 
2 | CCN(CC)CCOc1ccc(C(=C(Cl)c2ccccc2)c2ccccc2)cc1 |  | 0.222 µM (active)
3 | CCC(C)N(C)C(=O)c1cc2ccccc2c(-c2ccccc2Cl)n1 (stereo not drawn) | inactive | 
